Targets with a hit are over-represented here; the source holds about 7,900 in all. About 0.6% of all pairs of compound and target were hits. Unmarked numbers belong to inactive results.

Chain of UniProt Q9BTX3 (Q9BTX3 whole entry, looked up): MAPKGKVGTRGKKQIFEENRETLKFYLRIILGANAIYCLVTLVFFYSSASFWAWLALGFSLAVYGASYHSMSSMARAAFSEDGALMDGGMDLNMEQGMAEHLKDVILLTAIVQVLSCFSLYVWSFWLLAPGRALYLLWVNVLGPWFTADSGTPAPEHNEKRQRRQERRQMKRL
Chain of UniProt Q9Y4E6 (Q9Y4E6 whole entry, looked up): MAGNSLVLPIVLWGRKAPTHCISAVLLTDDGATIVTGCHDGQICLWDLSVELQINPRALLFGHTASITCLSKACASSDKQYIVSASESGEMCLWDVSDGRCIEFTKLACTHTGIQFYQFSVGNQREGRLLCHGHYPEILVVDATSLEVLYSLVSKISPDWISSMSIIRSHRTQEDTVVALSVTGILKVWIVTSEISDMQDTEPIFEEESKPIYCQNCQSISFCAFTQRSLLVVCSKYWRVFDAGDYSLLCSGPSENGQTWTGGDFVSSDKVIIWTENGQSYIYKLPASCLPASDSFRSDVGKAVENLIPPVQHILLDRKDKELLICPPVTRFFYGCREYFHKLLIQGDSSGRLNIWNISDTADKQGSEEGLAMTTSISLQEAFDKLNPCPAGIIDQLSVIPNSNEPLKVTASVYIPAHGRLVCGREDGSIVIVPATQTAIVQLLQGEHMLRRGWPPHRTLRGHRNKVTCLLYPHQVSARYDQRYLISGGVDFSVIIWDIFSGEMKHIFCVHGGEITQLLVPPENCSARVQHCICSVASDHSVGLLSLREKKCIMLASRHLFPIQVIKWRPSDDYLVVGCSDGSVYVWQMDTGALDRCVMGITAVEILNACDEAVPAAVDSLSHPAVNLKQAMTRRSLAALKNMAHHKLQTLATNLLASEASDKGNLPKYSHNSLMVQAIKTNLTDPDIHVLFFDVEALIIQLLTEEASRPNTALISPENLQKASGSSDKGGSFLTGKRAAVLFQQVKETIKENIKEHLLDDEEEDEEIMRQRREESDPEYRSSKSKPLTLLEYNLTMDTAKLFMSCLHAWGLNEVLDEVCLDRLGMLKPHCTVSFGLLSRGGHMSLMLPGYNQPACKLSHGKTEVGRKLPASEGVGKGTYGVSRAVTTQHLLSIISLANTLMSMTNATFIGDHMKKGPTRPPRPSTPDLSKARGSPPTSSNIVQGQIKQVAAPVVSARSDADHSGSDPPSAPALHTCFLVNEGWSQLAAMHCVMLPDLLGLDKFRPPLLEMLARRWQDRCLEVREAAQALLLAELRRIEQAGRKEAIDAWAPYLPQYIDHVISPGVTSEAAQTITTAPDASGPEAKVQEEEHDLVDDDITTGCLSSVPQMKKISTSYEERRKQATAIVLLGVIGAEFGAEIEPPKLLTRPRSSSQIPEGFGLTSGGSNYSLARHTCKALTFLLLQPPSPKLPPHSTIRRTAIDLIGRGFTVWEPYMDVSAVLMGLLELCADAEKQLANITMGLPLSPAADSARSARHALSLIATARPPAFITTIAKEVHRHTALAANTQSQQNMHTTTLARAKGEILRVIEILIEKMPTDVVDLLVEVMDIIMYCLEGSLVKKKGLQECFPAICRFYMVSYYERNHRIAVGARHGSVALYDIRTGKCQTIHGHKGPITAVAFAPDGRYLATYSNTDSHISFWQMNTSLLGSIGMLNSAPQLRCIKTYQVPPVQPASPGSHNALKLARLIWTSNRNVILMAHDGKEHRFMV
Chain of UniProt Q15906 (Q15906 whole entry, looked up): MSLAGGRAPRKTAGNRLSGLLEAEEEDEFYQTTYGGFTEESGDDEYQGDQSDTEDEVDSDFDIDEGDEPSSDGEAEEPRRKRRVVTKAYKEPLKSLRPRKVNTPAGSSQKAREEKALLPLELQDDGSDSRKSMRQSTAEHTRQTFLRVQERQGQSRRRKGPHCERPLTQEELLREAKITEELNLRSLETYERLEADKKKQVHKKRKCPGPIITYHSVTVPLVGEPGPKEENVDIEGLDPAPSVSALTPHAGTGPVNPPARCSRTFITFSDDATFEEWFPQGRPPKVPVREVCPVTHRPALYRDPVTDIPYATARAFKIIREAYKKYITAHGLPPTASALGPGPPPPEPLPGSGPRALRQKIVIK
Chain of UniProt O43156 (O43156 whole entry, looked up): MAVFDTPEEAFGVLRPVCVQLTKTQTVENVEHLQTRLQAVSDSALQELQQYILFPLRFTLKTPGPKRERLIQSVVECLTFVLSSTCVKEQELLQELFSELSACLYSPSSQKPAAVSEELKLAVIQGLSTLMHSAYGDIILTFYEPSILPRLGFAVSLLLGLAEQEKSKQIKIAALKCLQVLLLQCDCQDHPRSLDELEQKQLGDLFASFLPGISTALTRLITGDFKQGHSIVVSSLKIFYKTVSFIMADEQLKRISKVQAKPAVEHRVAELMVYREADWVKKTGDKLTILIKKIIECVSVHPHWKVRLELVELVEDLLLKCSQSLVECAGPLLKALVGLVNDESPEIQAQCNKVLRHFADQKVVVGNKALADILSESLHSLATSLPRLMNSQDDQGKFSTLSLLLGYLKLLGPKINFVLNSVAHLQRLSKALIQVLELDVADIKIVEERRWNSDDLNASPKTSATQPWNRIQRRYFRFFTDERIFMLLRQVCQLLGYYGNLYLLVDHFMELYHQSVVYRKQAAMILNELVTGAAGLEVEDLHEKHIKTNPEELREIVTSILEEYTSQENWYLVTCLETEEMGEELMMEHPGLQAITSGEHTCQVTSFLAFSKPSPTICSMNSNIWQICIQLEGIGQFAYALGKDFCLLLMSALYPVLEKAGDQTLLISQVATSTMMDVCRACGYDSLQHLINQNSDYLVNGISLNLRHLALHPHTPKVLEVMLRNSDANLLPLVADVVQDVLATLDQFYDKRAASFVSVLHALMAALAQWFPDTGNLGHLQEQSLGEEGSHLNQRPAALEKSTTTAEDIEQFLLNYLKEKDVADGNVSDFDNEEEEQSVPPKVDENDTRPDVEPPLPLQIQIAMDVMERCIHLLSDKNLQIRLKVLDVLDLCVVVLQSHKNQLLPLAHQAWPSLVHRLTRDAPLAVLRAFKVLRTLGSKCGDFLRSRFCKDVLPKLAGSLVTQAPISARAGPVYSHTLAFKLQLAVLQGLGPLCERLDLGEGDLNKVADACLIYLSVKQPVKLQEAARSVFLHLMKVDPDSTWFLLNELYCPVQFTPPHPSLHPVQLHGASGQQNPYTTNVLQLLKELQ
Chain of UniProt Q8N1B4 (Q8N1B4 whole entry, looked up): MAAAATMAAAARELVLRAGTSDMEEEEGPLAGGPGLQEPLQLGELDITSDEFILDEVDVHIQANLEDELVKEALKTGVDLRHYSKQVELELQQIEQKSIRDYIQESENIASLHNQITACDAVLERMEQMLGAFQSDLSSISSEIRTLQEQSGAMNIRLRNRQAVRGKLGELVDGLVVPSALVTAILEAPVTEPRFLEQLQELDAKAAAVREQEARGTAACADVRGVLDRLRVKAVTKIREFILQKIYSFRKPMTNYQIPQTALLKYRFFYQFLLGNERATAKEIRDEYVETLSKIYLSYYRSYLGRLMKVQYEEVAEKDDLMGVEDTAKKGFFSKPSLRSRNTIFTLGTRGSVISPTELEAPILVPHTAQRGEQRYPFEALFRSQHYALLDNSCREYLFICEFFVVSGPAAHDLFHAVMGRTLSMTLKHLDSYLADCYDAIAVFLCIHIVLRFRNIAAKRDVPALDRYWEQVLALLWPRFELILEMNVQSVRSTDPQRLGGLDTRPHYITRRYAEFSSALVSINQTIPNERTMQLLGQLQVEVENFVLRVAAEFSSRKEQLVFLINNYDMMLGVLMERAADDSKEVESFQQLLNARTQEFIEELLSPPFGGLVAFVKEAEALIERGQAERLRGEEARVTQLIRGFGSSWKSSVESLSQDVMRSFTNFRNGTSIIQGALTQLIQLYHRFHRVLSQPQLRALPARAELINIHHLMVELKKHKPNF
Chain of UniProt Q5VIR6 (Q5VIR6 whole entry, looked up): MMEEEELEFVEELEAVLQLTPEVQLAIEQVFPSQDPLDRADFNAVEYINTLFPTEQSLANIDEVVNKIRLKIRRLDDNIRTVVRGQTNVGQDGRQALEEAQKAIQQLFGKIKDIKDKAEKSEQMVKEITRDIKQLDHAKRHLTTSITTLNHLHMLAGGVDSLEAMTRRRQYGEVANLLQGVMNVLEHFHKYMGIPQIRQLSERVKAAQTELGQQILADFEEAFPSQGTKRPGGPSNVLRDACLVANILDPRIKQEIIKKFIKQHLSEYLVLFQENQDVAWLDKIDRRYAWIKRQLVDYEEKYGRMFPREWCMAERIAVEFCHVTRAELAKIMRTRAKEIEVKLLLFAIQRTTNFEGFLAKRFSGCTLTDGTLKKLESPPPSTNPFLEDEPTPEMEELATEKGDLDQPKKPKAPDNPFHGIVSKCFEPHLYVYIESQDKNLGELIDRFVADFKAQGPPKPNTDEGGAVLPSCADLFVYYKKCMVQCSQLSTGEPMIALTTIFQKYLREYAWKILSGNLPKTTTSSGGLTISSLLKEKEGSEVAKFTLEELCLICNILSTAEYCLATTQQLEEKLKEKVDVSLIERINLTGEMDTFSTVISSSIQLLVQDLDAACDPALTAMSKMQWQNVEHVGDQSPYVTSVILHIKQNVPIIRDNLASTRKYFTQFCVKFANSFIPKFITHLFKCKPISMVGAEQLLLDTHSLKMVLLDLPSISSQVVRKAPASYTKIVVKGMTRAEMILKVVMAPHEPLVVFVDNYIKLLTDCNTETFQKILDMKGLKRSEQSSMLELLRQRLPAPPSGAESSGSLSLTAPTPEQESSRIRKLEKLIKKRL
Chain of UniProt Q9UGM6 (Q9UGM6 whole entry, looked up): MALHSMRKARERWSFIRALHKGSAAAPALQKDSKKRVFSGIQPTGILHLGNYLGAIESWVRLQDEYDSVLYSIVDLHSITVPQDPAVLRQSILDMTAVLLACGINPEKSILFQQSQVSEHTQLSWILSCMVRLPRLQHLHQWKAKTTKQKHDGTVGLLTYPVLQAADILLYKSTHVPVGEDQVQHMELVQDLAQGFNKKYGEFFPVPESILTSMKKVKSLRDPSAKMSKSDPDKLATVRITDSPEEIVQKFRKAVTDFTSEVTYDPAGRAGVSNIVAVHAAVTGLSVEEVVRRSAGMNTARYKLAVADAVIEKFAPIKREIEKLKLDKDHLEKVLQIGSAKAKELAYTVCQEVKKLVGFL

Compound in this assay: C1=CC(=C(C=C1Cl)C2=NC3=NC=CN=C3C(=N2)NC4=CC=NC=C4)F
The assay is described as follows: log2 fold change, soluble protein after heating vs DMSO (PISA); higher = thermal stabilisation; K562 cells, 10 uM, 30 min; active = over 0.2 and 3.5 SD of the protein, either way, in both replicates (recomputed). In short, it runs like this:
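Values are thermal stability changes relative to control samples and are taken from duplicates. They are stated as log2 fold changes. Before quantification by TMTpro 16plex LC-MS/MS with equalised channel sums, K562 cells at 2×10^6 cells/mL were treated with 10 μM compound for 30 min, heated in aliquots for 3 min across 48°C-58°C, pooled, extracted in PBS with 0.5% NP-40 at 4°C, and centrifuged at 21,000xg for 90 min to give the soluble supernatant.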
As to VPS72 isoform 2 (UniProt Q15906), the log2 fold change is 0.053. The figure for UBE2J1 (UniProt Q9Y385) is -0.033; for WDR43 (UniProt Q15061) it is 0.008; for UCHL5 isoform 3 (UniProt Q9Y5K5) it is 0.415. Turning to TMEM161A (UniProt Q9NX61), the log2 fold change is -0.019. Take VPS50 (UniProt Q96JG6): the log2 fold change was -0.003. Consider XRCC6 (UniProt P12956), for which the log2 fold change was 0.093.

Consider WRB (UniProt O00258), for which the log2 fold change is 0.032. The figure for TMEM214 (UniProt Q6NUQ4) is -0.019. Consider TOM1 isoform 2 (UniProt O60784), for which the log2 fold change was 0.107. Consider UBE3D (UniProt Q7Z6J8), for which the log2 fold change is 0.033. In the case of TOE1 (UniProt Q96GM8), the log2 fold change is -0.267. With TRMT2A (UniProt Q8IZ69), the log2 fold change was -0.124.

Take VAMP7 (UniProt P51809): the log2 fold change was 0.077.

Regarding VTA1 (UniProt Q9NP79), the log2 fold change is 0.07.

Turning to VPS41 (UniProt P49754), the log2 fold change was -0.049.

As to TMEM208 (UniProt Q9BTX3), the log2 fold change is 0.101.

Regarding USP14 (UniProt P54578), the log2 fold change is 0.084. As to TRIM4 (UniProt Q9C037), the log2 fold change was 0.035. To TMEM41A (UniProt Q96HV5) belongs -0.02. Regarding TRAM1 (UniProt Q15629), the log2 fold change is -0.028. Turning to USP15 (UniProt Q9Y4E8), the log2 fold change was 0.08. Consider TNNC2 (UniProt P02585), for which the log2 fold change is -0.004. Regarding VPS52 (UniProt Q8N1B4), the log2 fold change is -0.029. On to TRAPPC6B (UniProt Q86SZ2), for which the log2 fold change is 0.315 (active). Take WDR7 (UniProt Q9Y4E6): the log2 fold change is 0.065. On to TMEM189-UBE2V1 (UniProt I3L0A0), for which the log2 fold change is 0.015. Regarding TTI1 (UniProt O43156), the log2 fold change is -0.015. Take WASHC2A (UniProt Q641Q2): the log2 fold change was -0.025. For TSG101 (UniProt Q99816), the log2 fold change was 0.051. As to TRMT10A (UniProt Q8TBZ6), the log2 fold change is 0.004.

Regarding WARS2 (UniProt Q9UGM6), the log2 fold change is 0.034. On to UBE2Q1 (UniProt Q7Z7E8), for which the log2 fold change was 0.059. The figure for VPS53 isoform 4 (UniProt Q5VIR6) is 0.003; for TOM1L1 (UniProt O75674) it is -0.003; for UBC (UniProt P0CG48) it is -0.004.

Values taken from the supplement of paper PMC10849652.
